In PubChem BioAssay (NCI) one finds growth data, which are given here for 40 compounds.

About 83,000 compounds went through this panel and 20% of them were active in at least one assay; those are over-represented in the sample as a whole.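 Step 1: grow cells in 96-well plates. Step 2: add test compound at a single concentration. Step 3: incubate 48 h. Step 4: record percent growth.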 Unmarked numbers belong to inactive results. Activity calls are given as the source filed them.

The test concerns OVCAR-4 ovarian. The test can be described thus: NCI-60 one-dose screen, 48 h (100 = growth as untreated, 0 = no growth, -100 = all killed). The conditions noted are these: 10 µM unless noted. The procedure: Growth inhibition of the OVCAR-4 human tumor cell line is measured as a screen for anti-cancer activity. Cells are grown in 96 well plates and exposed to the test compound for 48 hours. Compounds are tested at a single concentration, which is 10^-5 M for most compounds. The reported endpoint is percent growth (GI% or GIPRCNT), where numbers from 0 - 100% represent growth inhibition, and numbers from -100% - 0 represent cell death. For example, a value of 40 represents 60% growth inhibition. A value of 0 means no net growth occurred over the course of the experiment. A value of -40 indicates 40% of cells at the beginning of the experiment died by the end of the experiment. A value of -100 means all cells are dead at the end of the experiment.
NCI-60 Human Tumor Cell Lines Screen was performed using the standard one-dose NCI protocol, which is described in more detail at https://dtp.cancer.gov/discovery_development/nci-60/default.htm.
Compounds with GIPRCNT values below 10 were considered active. Activity score was based on GIPRCNT using the following formula: […]
Score is 0 for GIPRCNT values of 100 or above, 50 for GIPRCNT values of 0, and 100 for GIPRCNT values of -100.
Turning to `CCOC(=O)C(=O)CC(=O)N1C(=S)NC(=O)C1CC(C)C` (stereo not given), the growth is 102%.

In the case of `COc1cccc(/C=C(/C)c2ccc3cccc(OC)c3[o+]2)c1O`, the growth was 98%.

As for `Cc1ccc(S(=O)(=O)N(CC[C@@H]2C[C@H]2c2cc3ccccc3o2)S(=O)(=O)c2ccc(C)cc2)cc1`, the growth was 76.8%.

`Cc1cc(-c2ccc(Cl)cc2)n(Cc2nnc(SCC(=O)Nc3ccc(S(N)(=O)=O)cc3)n2-c2ccc([N+](=O)[O-])cc2)n1`: the growth was 86.5%.

On to `CCCCCc1ccc(S(=O)(=O)Nc2cccc(-c3csc(NC(=O)CCCCCN4CCN(CCO)CC4)n3)c2)cc1`, for which the growth is 80.8%.

On to `COc1ccc([C@@H]2c3[nH]c4ccccc4c3C[C@H]3C(=O)N(C4CCN(CC5CCCCC5)CC4)CC(=O)N23)c(OC)c1`, for which the growth was 70.5%.

Turning to `CC(C)(O)c1cncc(-c2ccc3ncnc(NCc4ccccc4)c3c2)c1`, the growth was 77.3%.

With `COc1cc2oc(-c3cccc(NC(=O)c4cc(N)ccc4Cl)c3)cc(=O)c2c(OC)c1OC`, the growth is 97.6%.

For the compound `Cc1ccc(-n2cc(/C=N/NC(=O)c3ccncc3)c(-c3ccc(S(C)(=O)=O)cc3)n2)cc1`, the growth was 102%.

As for `CC(C)(C)c1ccc(C(=O)Nc2sc3c(c2C(N)=O)CC/C(=N\O)C3)cc1`, the growth is 10%.

On to `COc1cc(-c2nc(SC(C)C)n(C(C)C)c(=O)c2C#N)ccc1OCc1ccccc1`, for which the growth is 4.7% (active).

Take `Cc1cc(C)cc(C(=O)Nc2cccc(C#Cc3cccc4[nH]nc(N)c34)c2)c1`: the growth was 80.7%.

Turning to `COC(=O)c1ccc(NC2=C/C(=N/S(=O)(=O)c3ccc(C(=O)O)cc3)c3ccccc3C2=O)cc1`, the growth is -56.5% (active).

Take `NC(=O)c1c(NC(=O)c2ccc(F)cc2F)sc2c1CCC(=O)C2`: the growth is 27%.

`COc1ccc(S(=O)(=O)NCCCNc2nccc(-c3cn(C(C)(C)C)nc3-c3ccc(Cl)c(OC)c3)n2)cc1`: the growth was 58.9%.

For the compound `N#Cc1c(Nc2ccccc2)nn2c(-c3ccc([N+](=O)[O-])cc3)ccnc12`, the growth was 108%.

Take `O=C1C(c2ccccc2)=C(N2CCc3ccccc32)OC1(Cl)Cl`: the growth is 59.9%.

On to `CC[C@@H](CO)Nc1ccc2ncc(C#Cc3cncc(C(=O)Nc4ccc(CN5CCN(C)CC5)c(C(F)(F)F)c4)c3)n2n1`, for which the growth is -44.1% (active).

As for `CC(O)c1cc2ccccc2c(=O)o1` (stereo not given), the growth was 100%.

As for `O=C(NNc1nc2cc(F)c(F)cc2n2c(CN3CC4CNCC4C3)ccc12)c1ncccn1` (stereo not given), the growth is 21.6%.

Regarding `CCNC(=O)N1CCc2cc(OC)c(OCCc3ccc(OC)nc3)cc2C1c1ccc(OC)cc1C` (stereo not given), the growth was 67.1%.

With `CNC(=O)c1cc(-n2ccc3cc(NC(=O)Nc4ccc(N5CCOCC5)c(C(F)(F)F)c4)ccc32)ccn1`, the growth is 40.6%.

Take `NC(N)=Nc1ccc(Nc2cccc(Oc3ccc(Cl)c(C(F)(F)F)c3)c2)cn1`: the growth was 39.8%.

Take `O=C1[C@H]2Cc3c([nH]c4ccccc34)[C@@H](c3c(Cl)cccc3Cl)N2C(=O)CN1C1CCN(CC2CCCCC2)CC1`: the growth was 101%.

Turning to `CN(C)CCNC(=O)c1ccc(-c2nc3ccc4[nH]ncc4c3c3c2CCC3)cc1`, the growth is 10.2%.

Regarding `CS(=O)(=O)Nc1cc(-c2ccc3ncc(C#N)c(NCc4ccccc4F)c3c2)cnc1Cl`, the growth was 12.6%.

In the case of `COc1ccccc1-n1cc(C#N)c(N)c1C(=O)c1ccc(C)cc1`, the growth was 103%.

Consider `Cc1nc2ncc(-c3ccc4ncnc(NCc5ccccc5)c4c3)cc2[nH]1`, for which the growth was 48%.

As to `COc1cc(OC)cc(C(=O)Nc2sc3c(c2C(N)=O)CCC(=O)C3)c1`, the growth was 9.16% (active).

Turning to `C=C(C=O)[C@@H]1CC[C@]2(CO)CC[C@]3(C)[C@H](CC[C@@H]4[C@@]5(C)CCCNC(C)(C)[C@@H]5CC[C@]43C)[C@@H]12`, the growth is 87%.

With `O=C1CC(=O)N2CSCN(C(c3ccccc3)c3nc4ncncc4[nH]3)C2=N1` (stereo not given), the growth is 107%.

As to `COc1cc(OC)c(/C=C/S(=O)(=O)Cc2ccc(OC)c(NCC(=O)NO)c2)c(OC)c1`, the growth was 45.3%.

As for `Cc1cc2ncc(-c3cc4ccccc4c(N4CCN(C)CC4)n3)nc2cc1C`, the growth was 37.6%.

In the case of `Cc1cc(C)c2sc(=O)n(Cc3nnc(SCCC(=O)O)o3)c2n1`, the growth was 108%.

Regarding `CCOP(=O)(OCC)OC[C@]12CCC(C)(C)C=C1[C@H]1CC[C@@H]3[C@@]4(C)CC[C@H](OP(=O)(OCC)OCC)C(C)(C)[C@@H]4CC[C@@]3(C)[C@]1(C)CC2`, the growth was -1.21% (active).

Regarding `COc1ccc(C2CC(c3cccc(Nc4nc(Cl)nc5cc(OC)c(OC)cc45)c3)=Nc3c(N)nc(N)nc3N2)cc1` (stereo not given), the growth was 96.6%.

Consider `CC(C)C[C@@H]1N[C@@]2(C(=O)Nc3ccccc32)[C@@H](c2ccc(F)cc2)[C@@H]1C(=O)c1ccc(O)cc1`, for which the growth was 89.6%.

Consider `Nc1nc(-c2cccc([N+](=O)[O-])c2)c(N=Nc2cccc([N+](=O)[O-])c2)s1`, for which the growth was -15.2% (active).

In the case of `CC(C)(C)c1ccc(C(=O)Nc2sc3c(c2C(N)=O)CCC(O)C3)cc1` (stereo not given), the growth is 68.5%.

On to `CCNC(=O)N1CCc2cc(OC)c(OCCc3ccc(OC)nc3)cc2C1c1ccc(C)cc1C` (stereo not given), for which the growth is 52.5%.
